This note sets out measurements from PMC5700166.

Substitutions are numbered along the chain they refer to.

Test in all cases: protein-binding microarray (PBM); PBM: ~300 nM protein, 6 mM HEPES pH 7.8, 80 mM KCl, 0.5 mM EDTA, 0.5 mM EGTA, 6% glycerol, 35 ng/ul poly-dIdC, 1% milk, 1 h, room temperature; Ap Aiptasia and Nv Nematostella (sea anemones) / Co Capsaspora / Aq Amphimedon (sponge) / Dm Drosophila / Hu human; RHD is the Rel homology domain; high values mean tight binding
Holding throughout (conditions): dsDNA, one strand shown

In one assay the target is T1, GST-Ap-NF-kB RHD (Exaiptasia pallida (Aiptasia), UniProt A0A913YAJ5 2-422).
T1 sequence: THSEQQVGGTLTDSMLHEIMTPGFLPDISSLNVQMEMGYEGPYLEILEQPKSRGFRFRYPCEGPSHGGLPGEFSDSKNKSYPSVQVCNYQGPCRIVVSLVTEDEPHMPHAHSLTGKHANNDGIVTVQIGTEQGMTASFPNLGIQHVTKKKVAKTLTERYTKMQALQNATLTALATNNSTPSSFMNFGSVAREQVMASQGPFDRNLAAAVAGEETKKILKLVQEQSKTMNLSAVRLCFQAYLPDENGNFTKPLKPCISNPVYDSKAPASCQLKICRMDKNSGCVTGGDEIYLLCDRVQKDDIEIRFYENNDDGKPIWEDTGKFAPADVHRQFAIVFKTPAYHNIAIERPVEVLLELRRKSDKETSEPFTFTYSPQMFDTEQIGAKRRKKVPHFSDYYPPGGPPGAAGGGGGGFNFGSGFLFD

Assay [1] concerns the target T2, GST-Nv-NF-kB (Cys allele) (Nematostella vectensis, UniProt E5G601 2-411).
T2 sequence: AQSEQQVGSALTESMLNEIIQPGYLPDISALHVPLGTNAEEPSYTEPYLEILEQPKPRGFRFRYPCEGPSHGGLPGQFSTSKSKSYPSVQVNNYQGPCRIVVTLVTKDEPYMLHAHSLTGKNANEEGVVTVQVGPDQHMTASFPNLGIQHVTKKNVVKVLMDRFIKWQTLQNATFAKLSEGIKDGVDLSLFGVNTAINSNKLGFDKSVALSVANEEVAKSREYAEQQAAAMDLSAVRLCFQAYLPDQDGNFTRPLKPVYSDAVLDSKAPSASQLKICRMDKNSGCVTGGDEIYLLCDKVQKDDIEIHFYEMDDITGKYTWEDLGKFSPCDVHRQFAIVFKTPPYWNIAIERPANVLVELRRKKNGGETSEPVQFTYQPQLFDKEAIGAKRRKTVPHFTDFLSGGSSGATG

Assay [2] has as its target T3, GST-Nv-NF-kB (Ser allele) (Nematostella vectensis, UniProt A7UNT2 2-411).
T3 sequence: T2 sequence with Q21R, C66S, S207N, E215Q, V217A, E225K, A268E, D399E

The next assay deals with T4, GST-Co-NF-kB (Capsaspora owczarzaki, UniProt F1ARL5 200-546).
T4 sequence: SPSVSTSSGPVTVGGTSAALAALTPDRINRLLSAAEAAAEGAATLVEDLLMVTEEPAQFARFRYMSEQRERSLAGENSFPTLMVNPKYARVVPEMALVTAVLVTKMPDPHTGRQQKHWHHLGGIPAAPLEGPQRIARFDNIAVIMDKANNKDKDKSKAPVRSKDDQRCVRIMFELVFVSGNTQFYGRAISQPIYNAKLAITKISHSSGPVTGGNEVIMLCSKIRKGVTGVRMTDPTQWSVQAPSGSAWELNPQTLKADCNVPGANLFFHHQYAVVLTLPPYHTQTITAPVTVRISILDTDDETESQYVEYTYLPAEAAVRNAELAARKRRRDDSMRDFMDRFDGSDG

For the next assay, the target named is T5, GST-Dm-Relish (Drosophila melanogaster, UniProt Q94527 99-473).
T5 sequence: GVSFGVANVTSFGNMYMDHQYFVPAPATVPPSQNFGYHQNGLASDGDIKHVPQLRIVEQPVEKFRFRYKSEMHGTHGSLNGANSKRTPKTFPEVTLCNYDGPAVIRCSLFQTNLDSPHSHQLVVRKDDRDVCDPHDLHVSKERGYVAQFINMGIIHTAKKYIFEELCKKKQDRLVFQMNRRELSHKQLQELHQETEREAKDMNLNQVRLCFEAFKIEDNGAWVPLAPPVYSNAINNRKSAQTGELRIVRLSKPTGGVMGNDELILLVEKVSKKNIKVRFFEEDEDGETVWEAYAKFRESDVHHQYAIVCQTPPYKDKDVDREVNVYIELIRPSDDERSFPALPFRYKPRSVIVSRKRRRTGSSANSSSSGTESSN

In another assay the target is T6, GST-Aq-NF-kB (Amphimedon queenslandica, UniProt A9Y5G7 2-389).
T6 sequence: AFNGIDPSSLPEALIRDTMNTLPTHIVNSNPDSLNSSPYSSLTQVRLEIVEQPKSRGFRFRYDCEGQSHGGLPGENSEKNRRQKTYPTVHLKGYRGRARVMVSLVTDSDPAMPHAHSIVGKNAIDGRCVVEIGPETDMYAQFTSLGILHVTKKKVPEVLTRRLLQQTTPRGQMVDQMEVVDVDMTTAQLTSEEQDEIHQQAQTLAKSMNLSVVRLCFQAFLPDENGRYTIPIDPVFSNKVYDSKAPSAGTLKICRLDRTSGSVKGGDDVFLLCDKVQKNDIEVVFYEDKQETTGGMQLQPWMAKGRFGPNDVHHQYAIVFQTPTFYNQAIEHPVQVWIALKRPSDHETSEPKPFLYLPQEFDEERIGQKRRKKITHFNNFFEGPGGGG

The target in the next assay is GST-Hu-p50 (Homo sapiens, UniProt P19838 7-356).
GST-Hu-p50, sequence (P19838 7-356): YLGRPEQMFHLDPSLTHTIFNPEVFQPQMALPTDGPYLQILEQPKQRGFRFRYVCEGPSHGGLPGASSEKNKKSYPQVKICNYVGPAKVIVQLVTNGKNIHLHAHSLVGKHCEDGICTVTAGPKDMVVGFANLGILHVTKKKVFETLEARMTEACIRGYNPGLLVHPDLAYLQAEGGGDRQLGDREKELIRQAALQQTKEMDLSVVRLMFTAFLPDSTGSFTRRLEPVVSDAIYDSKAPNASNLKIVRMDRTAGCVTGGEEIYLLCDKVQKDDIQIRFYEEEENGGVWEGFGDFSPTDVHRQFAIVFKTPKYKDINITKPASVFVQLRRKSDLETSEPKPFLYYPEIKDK

Consider “CCGATTAACATCAGGACTTTCCCTGATGTTAATCGGGTCTTGATTCGCTTGACGCTGCTG”, for which the binding signal turned out to be 6.5 z-score with GST-Ap-NF-kB RHD; 10.2 z-score in assay [1]; 6.68 z-score in assay [2]; 1.87 z-score with GST-Co-NF-kB; 7.98 z-score in the assay with GST-Dm-Relish; 10.5 z-score with GST-Aq-NF-kB. The same sequence displayed a binding signal in the assay with GST-Hu-p50 of 5.32 z-score.
Take “CCGATTAACATCAAGAATCCCCCTGATGTTAATCGGGTCTTGATTCGCTTGACGCTGCTG”: the binding signal with GST-Ap-NF-kB RHD came out at 9.83 z-score; in assay [1] it was 9.82 z-score; in assay [2], 10.5 z-score; with GST-Co-NF-kB, 6.36 z-score; with GST-Dm-Relish, 9.1 z-score; in the assay with GST-Aq-NF-kB it was 7.61 z-score. The binding signal with GST-Hu-p50 was found to be 7.83 z-score.
For the sequence “CCGATTAACATCAGGGGATTCCATGATGTTAATCGGGTCTTGATTCGCTTGACGCTGCTG”, the binding signal with GST-Ap-NF-kB RHD is 9.19 z-score; in assay [1], 9.04 z-score; in assay [2] it was 9.49 z-score; in the assay with GST-Co-NF-kB it was 3.19 z-score; in the assay with GST-Dm-Relish, 10 z-score; with GST-Aq-NF-kB it was 6.89 z-score. In addition, the binding signal with GST-Hu-p50 came out at 6.77 z-score.
“CCGATTAACATCAGAAACCCCCCTGATGTTAATCGGGTCTTGATTCGCTTGACGCTGCTG”: the binding signal amounted to 9.47 z-score with GST-Ap-NF-kB RHD; 7.7 z-score in assay [1]; 7.63 z-score in assay [2]; 3.94 z-score with GST-Co-NF-kB; 9.65 z-score with GST-Dm-Relish; 7.6 z-score with GST-Aq-NF-kB. Moreover, the binding signal with GST-Hu-p50 stood at 6.97 z-score.
With “CCGATTAACATCAGAAAGCCCCCTGATGTTAATCGGGTCTTGATTCGCTTGACGCTGCTG”, the binding signal with GST-Ap-NF-kB RHD was 6.56 z-score; in assay [1], 7.59 z-score; in assay [2], 5.42 z-score; in the assay with GST-Co-NF-kB, 2.16 z-score; in the assay with GST-Dm-Relish, 7.39 z-score; with GST-Aq-NF-kB, 6.98 z-score. Moreover, in the assay with GST-Hu-p50, the binding signal worked out at 6.29 z-score.
“CCGATTAACATCAGGGGAATCCATGATGTTAATCGGGTCTTGATTCGCTTGACGCTGCTG”: the binding signal in the assay with GST-Ap-NF-kB RHD was determined as 8.88 z-score; in assay [1], 9.29 z-score; in assay [2], 9.54 z-score; with GST-Co-NF-kB, 5.44 z-score; with GST-Dm-Relish, 9.65 z-score; in the assay with GST-Aq-NF-kB, 7 z-score. This sequence registered a binding signal with GST-Hu-p50 of 6.48 z-score.
For the sequence “CCGATTAACATCAGGGGCCCCCCTGATGTTAATCGGGTCTTGATTCGCTTGACGCTGCTG”, the binding signal with GST-Ap-NF-kB RHD is 7.09 z-score; in assay [1], 3.78 z-score; in assay [2], 2.88 z-score; with GST-Co-NF-kB it was 3.01 z-score; with GST-Dm-Relish, 7.07 z-score; with GST-Aq-NF-kB, 7.54 z-score. Besides, the binding signal in the assay with GST-Hu-p50 came to 4.57 z-score.
On to “CCGATTAACATCAGGGGAAGCTATGATGTTAATCGGGTCTTGATTCGCTTGACGCTGCTG”, for which the binding signal worked out at 4.87 z-score with GST-Ap-NF-kB RHD; 5.26 z-score in assay [1]; 6.8 z-score in assay [2]; 6.23 z-score with GST-Co-NF-kB; 3.04 z-score with GST-Dm-Relish; 3.92 z-score with GST-Aq-NF-kB. In the assay with GST-Hu-p50, this sequence registered a binding signal of 4.77 z-score.
Consider “CCGATTAACATCACGAATCCCCCTGATGTTAATCGGGTCTTGATTCGCTTGACGCTGCTG”, for which the binding signal with GST-Ap-NF-kB RHD was 8.06 z-score; in assay [1], 6.45 z-score; in assay [2], 7.96 z-score; in the assay with GST-Co-NF-kB, 5.16 z-score; with GST-Dm-Relish, 6.03 z-score; in the assay with GST-Aq-NF-kB, 5.26 z-score. Besides, in the assay with GST-Hu-p50, the binding signal came out at 6.72 z-score.
